According to PubChem BioAssay AID504834 (National Center for Advancing Translational Sciences (NCATS), 2011):
Hit rate of the full screen: of about 320,000 compounds, about 22,000 (6.9%) were called active. Roughly 27% stayed inconclusive and do not appear here. The call rests on the fitted dose curve; in most records, active means well fitted inhibition curve with a large enough effect; inconclusive means small, poorly fitted or top-dose-only effect, or another doubt; inactive means no such curve, though single readings can be large or run the other way. The list comes from a sample in which actives are over-represented; it also holds similar structures and randomly drawn compounds.

Test: Primary qHTS for delayed death inhibitors of the malarial parasite plastid, 96 hour incubation
Settings: P. falciparum luciferase reporter growth; series mostly up to 28.7 µM; activity change, negative = inhibition: at the top concentration
In short: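 Readout is luminescence from an integrated firefly luciferase in P. falciparum. Red cells, 2% hematocrit and 0.05% parasitemia final, were cultured with compound through two parasite generations (96 hours) at 37 C, 5% CO2.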
On the % scale 0 is the no-effect control and ±100 the full control effect; potency means the concentration at half of the fitted maximal effect.

SMILES	activity change, negative = inhibition	Potency
CCC(CC)COC(=O)C1=C(C)NC(=O)NC1c1ccc([N+](=O)[O-])cc1 (stereo not drawn)		4.65 µM (active)
CC1CCC(CN2CCN=C2N(C)C)CC1 (stereo not drawn)	3.19% (inactive)	
O=C(CN1CCCCC1)Nc1ccc(Br)cc1C(=O)c1ccccc1Cl		1.85 µM (active)
O=C(N/N=C/c1c[nH]c2ccccc12)c1ccccc1O		11.7 µM (active)
Cc1ccc(OCC(=O)N2CCN(S(=O)(=O)c3ccc(Cl)s3)CC2)cc1C		9.28 µM (active)
CCN(CC(=O)Nc1ccccc1OC)C(=O)CC1CC2CCC1C2 (stereo not drawn)	-22% (inactive)	
CCCCOC(=O)Nc1sc2nc(C)cc(C)c2c1-n1cccc1	37.7% (inactive)	
COc1ccc2c(c1)C(C)=CC(C)(C)N2C(=O)Nc1ccccc1		10.4 µM (active)
COc1ccc(CN2CCN(c3ccccc3F)CC2)c(OC)c1	13.6% (inactive)	
COCCNC(=S)N(CCc1c(C)[nH]c2ccc(C)cc12)Cc1cccnc1		1.65 µM (active)
CCc1nnc(NC(=O)CCC(=O)N2CCN(c3cc(C)ccc3C)CC2)s1	5.92% (inactive)	
Cn1c(O)c(C=Nc2ccc3c(c2)CCC3)c(=O)n(C)c1=O	-0.84% (inactive)	
N#CCCN1CCN(S(=O)(=O)c2ccc(S(=O)(=O)NC3CC3)cc2)CC1	14.9% (inactive)	
CCN1CCN(C(=O)Cn2nc(C)n3c(cc4c(OC)cccc43)c2=O)CC1	-29.1% (inactive)	
COc1ccccc1OCc1ccc(C(=O)NC(C)c2ccccc2)o1 (stereo not drawn)	220% (inactive)	
CN(Cc1ccc(F)cc1Cl)S(=O)(=O)c1cccs1	0.235% (inactive)	
CCCCNC(=O)C1CCC(=O)N1CCc1ccccc1 (stereo not drawn)	14.2% (inactive)	
Fc1ccc(CNc2nc3ccccc3n3nnnc23)cc1		14.7 µM (active)
COc1ccccc1N1CCN(C(=O)c2c(-c3c(Cl)cccc3Cl)noc2C)CC1	7.48% (inactive)	
Cc1cc2c(cc1S(=O)(=O)NCc1ccc(Cl)cc1)OCC(=O)N2	-23.1% (inactive)	
O=C(NCCCN1CCOCC1)c1ccc2c(c1)N(Cc1cccc(F)c1)C(=O)c1ccccc1S2	16.5% (inactive)	
Cc1ccc(C)c(NC(=O)c2ccc3nccnc3c2)c1		8.28 µM (active)
COc1ccc(S(=O)(=O)Nc2ccccc2C(=O)N2CCCC2)cc1C	2.67% (inactive)	
COc1ccc(CNC(=O)COC(=O)c2c(C)nn(-c3ccccc3)c2C)cc1OC	53.4% (inactive)	
COc1ccc(CCNS(=O)(=O)c2cccc([N+](=O)[O-])c2)cc1	2.6% (inactive)	

SMILES	activity change, negative = inhibition	Potency
COCC(=O)Nc1c(C(=O)N2CCCC2)oc2ccccc12	-7.27% (inactive)	
COc1cccc(-n2nc(C(=O)N3CCN(Cc4ccccc4)CC3)c3ccccc3c2=O)c1		5.22 µM (active)
Cc1ccc(Cc2nnc(SCC(=O)Nc3ccccc3C)[nH]c2=O)cc1	-9.18% (inactive)	
O=C(CNc1ccccc1N1CCCC1=O)Nc1cc(Cl)ccc1-n1cncn1	41.9% (inactive)	
CC(C)=CC(=O)Nc1nnc(-c2ccc(F)cc2)s1	31.8% (inactive)	
O=[N+]([O-])c1cccc(S(=O)(=O)N2CCCCCC2)c1	10.5% (inactive)	
C=Cc1ccc(C(=O)N2CCCC(CCC(=O)N3CCN(c4ccccn4)CC3)C2)cc1 (stereo not drawn)	37.2% (inactive)	
COc1ccc(C2(C)ON(c3ccccc3C(F)(F)F)C2=O)cc1 (stereo not drawn)		2.62 µM (active)
Cc1ccc(N(CC(=O)NCC2CCCO2)C(=O)CNS(=O)(=O)c2ccc(Cl)cc2)cc1 (stereo not drawn)	-13.8% (inactive)	
CCN(Cc1ccncc1)C(=O)CCc1ccccc1		13.1 µM (active)
CCOC(=O)c1cccnc1NC(=O)c1ccncc1	18.8% (inactive)	
COc1ccccc1CNS(=O)(=O)c1cc2c3c(c1)CCC(=O)N3CCC2	-19.2% (inactive)	
CC1=C(C(=O)OC2CCCCC2)C(c2ccccc2F)NC(=O)N1 (stereo not drawn)	17.6% (inactive)	
COc1ccc(CNC(=O)CSc2n[nH]c(N)n2)cc1OC	5.59% (inactive)	
CCN(CC(=O)Nc1ccc2c(c1)OCO2)S(=O)(=O)c1ccccc1	20.2% (inactive)	
O=C(CSc1nnc(-c2ccccc2O)o1)NC1CCCCC1	64.5% (inactive)	
Cc1ccc2[nH]c(=O)c(CN(CCCN(C)C)C(=O)Nc3cccc(Cl)c3)cc2c1		2.94 µM (active)
Cc1ccc(NC(=O)COC(=O)CNC(=O)c2ccc(Cl)cc2Cl)cc1S(=O)(=O)N1CCOCC1	-9.37% (inactive)	
O=C(COc1ccc(Cl)cc1)Nc1ccc2c(c1)OCO2	45.3% (inactive)	
COC(OC)c1ccnc(SCc2ccccc2Cl)n1	4.36% (inactive)	
COc1ccc2c(c1)C(C)=CC(C)(C)N2C(=O)CNCc1ccc2c(c1)OCO2	42.6% (inactive)	
Cn1cnc([N+](=O)[O-])c1Nc1ccccc1O	62.5% (inactive)	
CCc1ccc(NC(=O)Cn2nc(C)c([N+](=O)[O-])c2C)cc1	11.4% (inactive)	
O=C(CCN1C(=O)C2C3CCC(C3)C2C1=O)Nc1ccc(Cl)cc1Cl (stereo not drawn)		7.38 µM (active)
CC1(C)COC(c2cccn2Cc2ccccc2Cl)=N1		9.28 µM (active)

SMILES	activity change, negative = inhibition	Potency
CC(=O)N1N=C(c2ccncc2)OC1(Cc1ccccc1)Cc1ccccc1		11.7 µM (active)
Cn1nc(C(C)(C)C)c([N+](=O)[O-])c1C(N)=O	5.19% (inactive)	
N#CCCN1CCN(S(=O)(=O)c2ccc(S(=O)(=O)N3CCCC3)cc2)CC1	13.4% (inactive)	
O=C(N/N=C/c1cccc(Br)c1)c1ccc(N2CCCC2=O)cc1	11.4% (inactive)	
COc1ccccc1N1CCN(C(=O)c2ccc(S(=O)(=O)N3CCCCC3)cc2)CC1	0.287% (inactive)	
COc1ccc(NC(=O)CN(C)C(=O)c2n[nH]c3ccccc23)cc1	82.2% (inactive)	
COc1ccc(C(=O)N2CCN(c3ncccn3)CC2)cc1S(=O)(=O)N1CCOCC1	29.3% (inactive)	
CCOC1CCCCC1NS(=O)(=O)c1ccc(Cl)cc1 (stereo not drawn)		9.28 µM (active)
Cc1cc(C)c(S(=O)(=O)c2cc(F)ccc2C)c(=O)[nH]1	23.5% (inactive)	
CCC(=O)Nc1cccc(NC(=O)c2cccnc2)c1		13.1 µM (active)
Cc1ccsc1-c1cc(C(=O)O)c2c(ccc3ccccc32)n1	42.5% (inactive)	
COC(=O)C1=C(C)NC2=C(C(=O)c3ccccc32)C1c1ccc(-c2ccc(C(=O)O)cc2)o1 (stereo not drawn)	6.59% (inactive)	
COc1ccccc1-n1c(SCC(=O)Nc2cccc(C(=O)O)c2)nnc1-c1ccccc1O	22.7% (inactive)	
CCOc1ccc(CN2CCN(Cc3c[nH]c4ccccc34)CC2)cc1	0% (inactive)	
O=S(=O)(NC(=S)Nc1ccccc1)c1ccc(F)cc1	25.1% (inactive)	
Cc1ccc(C)c(C(=O)N2CCC(n3nccc3NC(=O)C3CC3)CC2)c1	28.5% (inactive)	
O=C(NC1CCCCC1)C1CCC(CNS(=O)(=O)c2ccccc2)CC1 (stereo not drawn)	17% (inactive)	
CC1(C)CC(=O)C2=C(C1)Nc1cc(C(=O)c3ccccc3)ccc1NC2c1ccccn1 (stereo not drawn)	24.6% (inactive)	
CCN(CC)c1ccc(NC(=O)CN2CCN(c3ccccn3)CC2)cc1	33.8% (inactive)	
CCC(C(=O)NCc1cccnc1)n1nc(C)c2sc3ccccc3c2c1=O (stereo not drawn)	54.4% (inactive)	
CC1=NN(c2cccc(Cl)c2)C(=O)C12CC(C)=C(C)CS2 (stereo not drawn)		3.7 µM (active)
Cc1ccsc1C(=O)OCC(=O)Nc1cccc(F)c1	133% (inactive)	
CC(Oc1cccc(Cl)c1)C(=O)Nc1ccc(S(=O)(=O)Nc2ncccn2)cc1 (stereo not drawn)	15.6% (inactive)	
Cc1ccc(OCC(=O)N2CCN(C(=O)c3cccnc3)CC2)cc1	477% (inactive)	
Cc1ccc(S(=O)(=O)c2c[nH]c3ccc(C)cc3c2=O)cc1	36.3% (inactive)	

SMILES	activity change, negative = inhibition	Potency
CC1CCCCC1NC(=O)COC(=O)Cc1ccc(Br)cc1 (stereo not drawn)	27.3% (inactive)	
Cc1cc(C)cc(NC(=O)CCN2C(=O)c3ccccc3C2=O)c1	8.26% (inactive)	
COC(=O)c1ccc(OC(=O)c2cnccn2)cc1	-0.0686% (inactive)	
COc1cccc(/C=C/C(=O)OCC(=O)N2CCCc3ccccc32)c1	-2.45% (inactive)	
Cc1nc(C)c(C(=O)N(c2ccc(C)c(C)c2)C(C(=O)NCc2ccco2)c2ccccc2)s1 (stereo not drawn)		10.4 µM (active)
COC(=O)COc1ccc2c(=O)c(Oc3ccccc3Br)coc2c1	0.781% (inactive)	
Cc1nc([N+](=O)[O-])c(NCCCO)n1Cc1ccccc1	39.3% (inactive)	
O=C(CN1CCC(O)(c2ccccc2)CC1)Nc1ccc2c(c1)OCCO2	22.7% (inactive)	
CCn1c(=O)c(C(=O)NCc2ccc3c(c2)OCO3)c(O)c2ccccc21	12.7% (inactive)	
CCOC(=O)C1(C(F)(F)F)N=C(N(C)C)OC(N(C)C)=N1		4.15 µM (active)
CCC(=O)Nc1ccc(C(=O)Nc2cccc(OC)c2)cc1	25.3% (inactive)	
C[n+]1cc(-c2ccccc2)oc1-c1ccccc1	65.7% (inactive)	
CCCn1nnnc1NCc1ccc(OC)cc1	21.1% (inactive)	
O=C(NNC(=O)c1ccccc1[N+](=O)[O-])Nc1ccccc1C(F)(F)F		11.7 µM (active)
Cc1ccc(CN(C)Cc2cc(=O)oc3cc(C)c(Cl)cc23)cc1	1.06% (inactive)	
COCCN1C=C2C(=O)C(C)(OC(=O)C3CCCC3)C(=O)C=C2C=C1c1ccsc1 (stereo not drawn)	31% (inactive)	
Cc1c(CN2CCC(n3nccc3NC(=O)CCc3ccccc3)CC2)cnn1C	-5.6% (inactive)	
O=C(NCc1cccnc1)c1nc(-c2cccs2)no1	112% [at 5.75 µM] (inactive)	
CC(C)CNC(=O)C(=O)NCC(c1ccc2c(c1)OCO2)N1CCOCC1 (stereo not drawn)	80.6% (inactive)	
CN(C)c1ccc(S(=O)(=O)NCC(=O)NCC2CCCCC2)cc1[N+](=O)[O-]	2.12% (inactive)	
CCN(CC)S(=O)(=O)c1ccc2[nH]c(=O)cc(C(=O)N(C)C3CCS(=O)(=O)C3)c2c1 (stereo not drawn)	-24.5% (inactive)	
COc1cccc(CN2CCCC(C(=O)c3ccccc3SC)C2)c1O (stereo not drawn)		1.65 µM (active)
Cc1cc(C)n(S(=O)(=O)c2cccc([N+](=O)[O-])c2)n1	-17.8% (inactive)	
